# Assay results reported in PubChem BioAssay (NCATS).
# “And” between values parts separate entries of the source, which are not always exact repeats. Equal values may be shown once. Records with an inconclusive call do not appear. The source made the active and inactive calls. Unless noted, calls come from the whole dose curve; as a rule, active = well fitted curve in the direction sought with a large enough effect; inconclusive = small, poorly fitted or top-dose-only effect, or another doubt; inactive = no such curve, though single readings can be large; an effect the other way counts as inactive or inconclusive.
# How the values were obtained:
# [1] = molecular target: Calcium and integrin-binding protein 1 (Homo sapiens) (UniProt Q99828); assay: Primary qHTS for Identification of Calcium Integrin Binding Protein 1 (CIB1) Competitor (AID 1508620);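 note: GST tagged CIB1 binding a fluorescein labelled alphaIIb integrin peptide tracer; top concentration of the series differs between compounds; % is set by controls: 0 for no effect and ±100 for the full control effect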
# How it was run: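 CIB1-GST (1 uM final) and compound incubated 15 min at room temperature before adding FITC-alphaIIb peptide tracer (100 nM final). Competition for binding read by fluorescence polarization (ex 480, em 540) after another 15 min at room temperature.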
# [2] = molecular target: Catechol O-methyltransferase (Homo sapiens) (UniProt P21964); assay: Confirmatory Screen for Target Class Profiling of Small Molecule Inhibitors of Methyltransferases (AID 1745852); conditions: MTase-Glo luminescence, SAH detection, recombinant enzyme; measured here: COMT max response; stronger effect = lower value; for activity change, negative = inhibition: % is set by controls: 0 for no effect and ±100 for the full control effect
# [3] = molecular target: Guanidinoacetate N-methyltransferase (Homo sapiens) (UniProt Q14353); assay: as above; conditions: activity change, negative = inhibition: at 57.3 µM (top of the series) unless noted
# [4] = molecular target: Nicotinamide N-methyltransferase (Homo sapiens) (UniProt P40261); assay: as above; conditions: MTase-Glo luminescence, SAH detection, recombinant enzyme; measured here: NNMT max response; stronger effect = lower value
# [5] = molecular target: Phenylethanolamine N-methyltransferase (Homo sapiens) (UniProt P11086); assay: as above; conditions: MTase-Glo luminescence, SAH detection, recombinant enzyme; measured here: PNMT max response; stronger effect = lower value
# [6] = molecular target: Cytochrome P450 2D6 (Homo sapiens) (UniProt P10635); assay: Cytochrome P450 family 2 subfamily D member 6 (CYP2D6) small molecule antagonists: luciferase biochemical (cell-free) qHTS assay (AID 1645840; active = well fitted curve in the direction sought with a large enough effect in the repeat runs; an effect the other way counts as inactive or inconclusive; note: nearly all actives have a fitted effect of over 55% in size; note: potency is the fitted concentration of half-maximal effect; for activity change, negative = inhibition: % is set by controls: 0 for no effect and ±100 for the full control effect)
# How it was run: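 P450-Glo luminescent screen: recombinant CYP2D6 enzyme–proluciferin substrate mix preincubated with compound 10 min at room temperature, then NADPH regeneration added for 1 h at room temperature. Detection reagent added for 20 min; luciferin light read as relative luminescence units.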
# [7] = Primary qHTS for inhibitors of nuclear receptor binding SET domain protein 2 (NSD2) in an isogenic RCH-ACV NSD2 p.E1099K mutant (9B) (AID 1645876); note: nearly all actives have a fitted effect of over 70% in size; note: potency is the fitted concentration of half-maximal effect
# [8] = Primary qHTS for inhibitors of nuclear receptor binding SET domain protein 2 (NSD2) in an RCH-ACV wild type WT cells (2C) (AID 1645877); note: nearly all actives have a fitted effect of over 70% in size; note: potency is the fitted concentration of half-maximal effect
# [9] = molecular target: Cytochrome P450 2C9 (Homo sapiens) (UniProt P11712); assay: Cytochrome P450 family 2 subfamily C member 9 (CYP2C9) small molecule antagonists: luciferase biochemical (cell-free) qHTS assay (AID 1645842; active = well fitted curve in the direction sought with a large enough effect in the repeat runs; an effect the other way counts as inactive or inconclusive; note: nearly all actives have a fitted effect of over 55% in size; note: potency is the fitted concentration of half-maximal effect; for activity change, negative = inhibition: % is set by controls: 0 for no effect and ±100 for the full control effect)
# How it was run: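 Luminescence, after 20 min with luciferin detection reagent, reflected CYP2C9 turnover during a 1 h NADPH-driven reaction at 37C. Enzyme-substrate mix contained 0.4% bovine serum albumin and was preincubated with compound 10 min at room temperature.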
# [10] = Confirmatory qHTS for small molecule stabilizers of the endoplasmic reticulum resident proteome: Secreted ER Calcium Modulated Protein (SERCaMP) assay (AID 1508628);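 note: SH-SY5Y cells given compound 16 h then thapsigargin 100 nM for 4 h; % is set by controls: 0 for no effect and ±100 for the full control effect; nearly all actives have a fitted effect of over 40% in size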
# How it was run: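 We seeded SH-SY5Y-GLuc-SERCaMP cells, added compounds (three concentrations in the primary run, eleven up to 76.6 uM in confirmation), incubated 16 h, depleted ER calcium with thapsigargin, and read luciferase 4 h later.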
# [11] = molecular target: Cytochrome P450 3A4 (Homo sapiens) (UniProt P08684); assay: Cytochrome P450 family 3 subfamily A member 4 (CYP3A4) small molecule antagonists: luciferase qHTS assay (AID 1645841; active = well fitted curve in the direction sought with a large enough effect in the repeat runs; an effect the other way counts as inactive or inconclusive; note: potency is the fitted concentration of half-maximal effect; nearly all actives have a fitted effect of over 45% in size)
# How it was run: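 Luminescent CYP3A4 activity readout: compounds plus enzyme-substrate mix 10 min at room temperature, reaction started with NADPH regenerating system for 1 h, stopped with detection reagent, read after 20 min. Ketoconazole served as control.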
# Chain of Catechol O-methyltransferase (Homo sapiens) (P21964 whole entry, looked up): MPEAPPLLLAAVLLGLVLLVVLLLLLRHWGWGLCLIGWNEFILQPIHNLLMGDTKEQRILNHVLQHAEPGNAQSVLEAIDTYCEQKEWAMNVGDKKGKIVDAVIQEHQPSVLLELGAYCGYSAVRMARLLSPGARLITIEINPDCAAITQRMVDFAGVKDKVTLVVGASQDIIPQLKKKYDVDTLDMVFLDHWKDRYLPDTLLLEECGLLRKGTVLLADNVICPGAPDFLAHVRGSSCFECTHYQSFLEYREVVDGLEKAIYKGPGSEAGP
# Chain of Calcium and integrin-binding protein 1 (Homo sapiens) (Q99828 whole entry, looked up): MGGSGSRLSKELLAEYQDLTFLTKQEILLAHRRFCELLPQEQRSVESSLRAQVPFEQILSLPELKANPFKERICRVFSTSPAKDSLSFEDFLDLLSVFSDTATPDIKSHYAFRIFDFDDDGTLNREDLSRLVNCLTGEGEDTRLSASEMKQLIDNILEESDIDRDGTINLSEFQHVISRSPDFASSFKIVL
# Chain of Nicotinamide N-methyltransferase (Homo sapiens) (P40261 whole entry, looked up): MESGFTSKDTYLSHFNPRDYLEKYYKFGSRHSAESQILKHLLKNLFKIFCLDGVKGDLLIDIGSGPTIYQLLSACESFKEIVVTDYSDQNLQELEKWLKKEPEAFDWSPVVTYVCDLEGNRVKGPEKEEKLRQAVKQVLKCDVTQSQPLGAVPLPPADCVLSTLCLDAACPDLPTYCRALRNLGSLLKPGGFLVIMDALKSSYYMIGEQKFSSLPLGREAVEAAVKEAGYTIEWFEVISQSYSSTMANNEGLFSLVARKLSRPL
# Chain of Phenylethanolamine N-methyltransferase (Homo sapiens) (P11086 whole entry, looked up): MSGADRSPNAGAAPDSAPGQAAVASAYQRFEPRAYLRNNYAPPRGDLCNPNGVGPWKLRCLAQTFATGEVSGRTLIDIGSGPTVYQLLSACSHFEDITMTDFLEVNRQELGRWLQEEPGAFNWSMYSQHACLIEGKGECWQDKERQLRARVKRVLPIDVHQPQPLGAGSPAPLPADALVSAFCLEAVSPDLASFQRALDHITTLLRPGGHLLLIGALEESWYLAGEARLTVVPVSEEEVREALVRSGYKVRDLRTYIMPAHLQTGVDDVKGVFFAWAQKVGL
# Chain of Cytochrome P450 2C9 (Homo sapiens) (P11712 whole entry, looked up): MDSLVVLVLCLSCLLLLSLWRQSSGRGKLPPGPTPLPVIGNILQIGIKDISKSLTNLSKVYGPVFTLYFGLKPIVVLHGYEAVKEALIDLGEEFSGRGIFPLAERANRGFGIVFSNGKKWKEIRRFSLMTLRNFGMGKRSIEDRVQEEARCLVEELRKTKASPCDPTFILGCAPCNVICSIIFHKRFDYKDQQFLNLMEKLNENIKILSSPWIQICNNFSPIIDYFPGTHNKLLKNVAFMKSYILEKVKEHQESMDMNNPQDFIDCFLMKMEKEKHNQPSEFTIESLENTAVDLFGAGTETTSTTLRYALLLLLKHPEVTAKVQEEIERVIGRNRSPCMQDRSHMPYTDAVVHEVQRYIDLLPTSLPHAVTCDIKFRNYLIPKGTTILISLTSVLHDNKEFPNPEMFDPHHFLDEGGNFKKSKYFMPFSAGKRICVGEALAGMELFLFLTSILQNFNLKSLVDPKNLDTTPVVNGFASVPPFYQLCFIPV
# Chain of Cytochrome P450 2D6 (Homo sapiens) (P10635 whole entry, looked up): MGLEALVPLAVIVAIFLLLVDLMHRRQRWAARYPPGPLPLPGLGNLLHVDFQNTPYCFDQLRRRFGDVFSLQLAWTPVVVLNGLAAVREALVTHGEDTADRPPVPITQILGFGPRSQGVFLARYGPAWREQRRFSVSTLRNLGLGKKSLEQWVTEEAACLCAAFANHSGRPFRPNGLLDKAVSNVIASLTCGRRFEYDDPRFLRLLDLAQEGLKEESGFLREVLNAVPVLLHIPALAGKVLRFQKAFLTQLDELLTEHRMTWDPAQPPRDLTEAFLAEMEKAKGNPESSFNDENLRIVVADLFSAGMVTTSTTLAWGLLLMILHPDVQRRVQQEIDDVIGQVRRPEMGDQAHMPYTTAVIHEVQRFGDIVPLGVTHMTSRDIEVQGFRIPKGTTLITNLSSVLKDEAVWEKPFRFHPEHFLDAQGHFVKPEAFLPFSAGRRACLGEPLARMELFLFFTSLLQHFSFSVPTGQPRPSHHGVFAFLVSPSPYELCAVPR
# Chain of Cytochrome P450 3A4 (Homo sapiens) (P08684 whole entry, looked up): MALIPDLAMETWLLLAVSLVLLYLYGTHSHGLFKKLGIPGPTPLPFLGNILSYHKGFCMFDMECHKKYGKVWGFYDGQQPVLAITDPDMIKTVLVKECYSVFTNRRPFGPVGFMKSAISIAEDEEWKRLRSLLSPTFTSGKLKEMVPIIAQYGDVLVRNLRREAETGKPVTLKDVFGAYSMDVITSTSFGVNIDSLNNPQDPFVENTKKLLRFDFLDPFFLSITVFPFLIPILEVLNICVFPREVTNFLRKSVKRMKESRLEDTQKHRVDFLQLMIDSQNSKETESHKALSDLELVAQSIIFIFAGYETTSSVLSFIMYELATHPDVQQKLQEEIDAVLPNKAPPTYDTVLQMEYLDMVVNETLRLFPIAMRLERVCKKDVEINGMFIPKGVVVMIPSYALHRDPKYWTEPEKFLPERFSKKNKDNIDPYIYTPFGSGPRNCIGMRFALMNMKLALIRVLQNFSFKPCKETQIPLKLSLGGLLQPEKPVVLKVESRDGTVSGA
compound,measurement,setting,value
C/C=C/c1ccc2c(c1)[C@@H](C)[C@H](c1ccc(O)cc1)O2,Potency,[1],inactive
same,activity,[2],-8.28%
same,"activity change, negative = inhibition",[3],0.447%
same,activity,[4],-59.1%
same,activity,[5],0.8%
Cn1nnc(-c2ccc(-c3ccc(N4C[C@H](CO)OC4=O)cc3F)cn2)n1,Potency,[6],inactive
same,Potency,[7],inactive
C=C1C(OC2OCC(O)C(O)C2O)CC2C(C)(C)C(O)CCC2(C)C1CC/C(C)=C\CO (stereo unspecified),Potency,[1],inactive
same,Potency,[8],8.93 µM (active)
COc1ccc(CCC(=O)c2c(O)cc(O)cc2O[C@@H]2O[C@H](CO)[C@@H](O)[C@H](O)[C@H]2O)cc1,Potency,[1],inactive
same,Potency,[8],8.93 µM (active)
O=C(O)CCCCCC[C@H]1C(=O)NC(=O)N1CC[C@@H](O)C1CCCCC1,Potency,[1],inactive
same,Potency,[8],inactive
COc1cc2c(cc1OC)-c1[nH]nc(Nc3cccc(F)c3)c1C2,Potency,[6],21.3 µM (active)
same,Potency,[9],8.49 µM (active)
same,Potency,[7],0.0916 µM (active)
same,Potency,[8],0.0578 µM (active)
CCC[C@@H]1O[C@@H]2C[C@H]3[C@@H]4CCC5=CC(=O)C=C[C@]5(C)[C@H]4[C@@H](O)C[C@]3(C)[C@]2(C(=O)CO)O1,Potency,[1],inactive
same,Potency,[8],0.0058 µM (active)
CCN(CC)CCN(Cc1ccc(-c2ccc(C(F)(F)F)cc2)cc1)C(=O)Cn1c(SCc2ccc(F)cc2)nc(=O)c2c1CCC2,Potency,[6],9.52 µM (active)
same,Potency,[9],23.9 µM (active)
same,Potency,[7],2.9 µM (active)
same,Potency,[8],3.65 µM (active)
same,activity,[2],-2.67%
same,"activity change, negative = inhibition",[3],0%
same,activity,[4],-45.6%
same,activity,[5],-1.88%
CN1CCN(C(=O)c2ccc3cc(CCNc4ncnc5ccc(C#N)cc45)ccc3c2)CC1,Potency,[1],inactive
same,Potency,[8],1.32 µM (active)
same,activity,[2],-7.48%
same,"activity change, negative = inhibition",[3],-3.33%
same,activity,[4],-11.9%
same,activity,[5],-8.1%
Nc1nccn2c(C3CCC(C(=O)O)CC3)nc(-c3cc4cccc(Cl)c4[nH]3)c12 (stereo unspecified),Potency,[6],inactive
same,Potency,[7],1.29 µM (active) and 3.72 µM (active)
same,Potency,[8],1.15 µM (active) and 4.17 µM (active)
C/C(=C/CO)CC[C@@H]1[C@@](C)(O)CCC2C(C)(C)CCC[C@]21C (stereo partly specified),Potency,[1],inactive
same,Potency,[8],inactive
CC/C=C\CC1C(=O)C=CC1(CCCCCCCC(=O)O)OC(C)=O (stereo unspecified),Potency,[7],inactive
C=C1CCC2C(C(C)(C)O)CCC2(C)CC(O)C(=C)CCC1O (stereo unspecified),Potency,[1],inactive
same,Potency,[8],10.1 µM (active)
C[C@@H]1O[C@@H](O[C@H]2[C@H](O[C@H]3CC[C@@]4(C)C(CC[C@]5(C)C4C=C[C@]46OC[C@@]7(CCC(C)(C)C[C@H]74)[C@@H](O)C[C@]65C)[C@]3(C)CO)O[C@H](CO)[C@@H](O)[C@@H]2O[C@@H]2O[C@H](CO)[C@@H](O[C@@H]3O[C@@H](C)[C@H](O)[C@@H](O)[C@H]3O)[C@H](O)[C@H]2O)[C@H](O)[C@H](O)[C@H]1O (stereo partly specified),Potency,[1],inactive
same,Potency,[8],3.88 µM (active)
Cc1ccc(N)cc1O,outcome,[10],inactive
same,Potency,[6],2.45 µM (active)
same,Potency,[9],20 µM (active)
COc1cc2c(c(OC)c1CC=C(C)C)C[C@H](c1ccc(O)cc1O)CO2,Potency,[1],inactive
same,Potency,[8],inactive
Cc1cc(C(N)=O)ccc1-n1c(CCC(=O)O)ccc1-c1ccc(-n2ccnc2)cc1,Potency,[6],0.952 µM (active)
same,Potency,[9],3.38 µM (active)
same,Potency,[7],inactive
same,Potency,[8],inactive
C=C1C(=O)OC2CC3(C)C(CC12)C(C)=CC(O)C3OC(C)=O (stereo unspecified),Potency,[1],inactive
same,activity,[2],-65.4%
same,"activity change, negative = inhibition",[3],0%
same,activity,[4],1.24%
same,activity,[5],-2.5%
COc1ccc(CNC(=O)c2sc3nc(C)cc(C)c3c2N)cc1,Potency,[9],3.79 µM (active)
same,Potency,[8],inactive
COC(=O)C1(C)CCC2(C(=O)O)CCC3(C)C(=CCC4C5(C)CC(O)C(OC6OCC(O)C(O)C6O)C(C)(CO)C5CCC43C)C2C1 (stereo unspecified),Potency,[1],inactive
same,Potency,[8],inactive
CC(C)CCC(=O)CC1c2ccccc2C(=O)N1c1ccc2ccc(Cl)nc2n1 (stereo unspecified),Potency,[6],inactive
same,Potency,[9],1.51 µM (active)
same,Potency,[7],inactive
same,Potency,[8],inactive
CCOC(=O)CCN(C(=O)c1ccc2c(c1)nc(CNc1ccc(C(=N)N)cc1)n2C)c1ccccn1,Potency,[6],inactive
same,Potency,[7],inactive
same,Potency,[8],inactive
same,activity,[2],-3.92%
same,"activity change, negative = inhibition",[3],2.12%
same,activity,[4],-8.7%
same,activity,[5],0.0478%
CC12CCC(OC3OC(CO)C(O)C(OC4OC(CO)C(O)C(O)C4O)C3O)CC1=CCC1C2CCC2(C)/C(=C3/COC(=O)C3)CCC12O (stereo unspecified),Potency,[1],inactive
same,Potency,[8],inactive
CC(C)(C)NCCCNC(=O)c1cccc(Br)c1,Potency,[6],0.849 µM (active)
same,Potency,[9],inactive
same,Potency,[7],inactive
same,Potency,[8],inactive
Cc1cc(-c2cc(O)ccc2Cl)cc2nnc(Nc3ccc(OCCN4CCCC4)cc3)nc12,Potency,[6],16.9 µM (active)
same,Potency,[9],12 µM (active)
same,Potency,[7],3.25 µM (active)
same,Potency,[8],2.9 µM (active)
N[C@H]1Cc2ccccc2N(O)C1=O,Potency,[1],inactive
same,Potency,[8],12.9 µM (active)
Cc1ccc(NC(=O)c2ccc(CN3CC[C@H](N(C)C)C3)c(C(F)(F)F)c2)cc1Nc1nccc(-c2cncnc2)n1,Potency,[11],1.69 µM (active)
same,Potency,[7],8.11 µM (active)
same,Potency,[8],7.23 µM (active)
Cc1cccc(C)c1-n1c(=O)c2cnc(Nc3ccc(N4CCN(C)CC4)cc3)nc2n2c3ccccc3nc12,Potency,[6],inactive
same,Potency,[9],8.49 µM (active)
same,Potency,[7],0.205 µM (active)
same,Potency,[8],0.258 µM (active)
